Assay results taken from PubChem BioAssay.
A number with no mark means an inactive call.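 Rule for the calls, unless noted: active = percent response above 42, roughly 3 SD of non-fluorescent test compounds; inactive = the rest.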

Assays:
[1] = modulators of MEP2-GFP levels in yeast, confirmation, S. cerevisiae, flow cytometry GFP, cherry picks (AID 2272;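 active = GFP response above 150% of the DMSO control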;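 note: ratio of well signal to plate DMSO mean so 100% equals DMSO level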); conditions: S. cerevisiae MEP2-GFP strain, 3 h, at 10 µM, stronger effect = higher value
[2] = AGP1-GFP expression modulators, hit retest, confirmation, cell-based, flow cytometry, S. cerevisiae, cherry picks (AID 2273;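 active = GFP response above 150% of the DMSO level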;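 note: median GFP channel fluorescence over the whole cell population gate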); conditions: S. cerevisiae AGP1-GFP strain, 3 h, at 10 µM
[3] = molecular target: Beta-2 adrenergic receptor (Homo sapiens) (UniProt P07550); experiment: beta2AR agonists driving receptor internalization, pilot screen, cell-based, FAP fluorogen, flow cytometry, validation set (AID 504459); conditions: Am2.2-beta2AR cells, FAP surface receptor flow cytometry; at 10 µM; stronger effect = higher value;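 note: agonist-driven loss of surface beta2AR via internalization measured by FAP dye flow cytometry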
Beta-2 adrenergic receptor (Homo sapiens), sequence (P07550 whole entry, looked up): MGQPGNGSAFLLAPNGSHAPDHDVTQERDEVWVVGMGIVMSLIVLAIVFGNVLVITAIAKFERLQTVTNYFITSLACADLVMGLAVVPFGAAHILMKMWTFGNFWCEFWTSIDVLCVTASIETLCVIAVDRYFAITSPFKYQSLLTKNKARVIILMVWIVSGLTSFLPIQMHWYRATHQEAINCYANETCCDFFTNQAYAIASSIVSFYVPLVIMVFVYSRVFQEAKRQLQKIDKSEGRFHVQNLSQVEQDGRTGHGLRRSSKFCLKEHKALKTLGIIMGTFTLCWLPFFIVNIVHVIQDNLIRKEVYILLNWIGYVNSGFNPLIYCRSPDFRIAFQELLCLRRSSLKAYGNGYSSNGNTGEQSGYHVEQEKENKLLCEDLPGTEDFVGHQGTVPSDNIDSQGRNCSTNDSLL

## Cc1ccc(/C=C2\C(=O)NC(=O)N(CC3CCCO3)C2=O)s1 (stereo not drawn)
[1]
  GFP response vs DMSO: 92%
[2]
  GFP response, % of DMSO: 92.1%

## C#CCOc1cc(C2C3=C(COC3=O)Nc3cc4c(cc32)OCO4)ccc1OC (stereo not drawn)
[1]
  GFP response vs DMSO: 117%
[2]
  GFP response, % of DMSO: 103%

## CN1CCN(c2ccc([N+](=O)[O-])c(Sc3ccccn3)c2)CC1
[1]
  GFP response vs DMSO: 105%
[2]
  GFP response, % of DMSO: 98%

## Cc1c2ccncc2c(C)c2c1[nH]c1ccccc12
[3]
  response: -323%

## NCC(O)c1ccc(O)cc1 (stereo not drawn)
[3]
  response: 8.68%

## c1cnc2c(c1)ccc1ncccc12
[3]
  response: -15%

## CCC(C)N1C(=O)/C(=C\c2cnc(N(C)C)nc2)C(=O)NC1=S (stereo not drawn)
[1]
  GFP response vs DMSO: 104%
[2]
  GFP response, % of DMSO: 97.2%

## O=C1CSC2N1CCNC21CCCCC1 (stereo not drawn)
[3]
  response: 2.41%

## CC/C(=C\C=C\[C@@H]1C=C[C@@H]2CCC[C@H]2[C@@H]1C(=O)c1ccc[nH]1)[C@@H]1O[C@@H]([C@@H](C)C(=O)O)CC[C@@H]1C
[3]
  response: 9.7%

## CC12CCC3C(CC=C4CC5(CCC43C)OCCO5)C1CCC2=O (stereo not drawn)
[3]
  response: 0.6%

## O=C(O)c1[nH]c(=O)[nH]c(=O)c1F
[1]
  GFP response vs DMSO: 101%
[2]
  GFP response, % of DMSO: 102%

## COc1cc(/C=C2\C(=O)NC(=O)N(c3ccccc3)C2=O)c([N+](=O)[O-])cc1OC
[3]
  response: 0.05%

## C[C@H]1CCCC(=O)CCCCCc2cc(O)cc(O)c2C(=O)O1
[3]
  response: -25.5%

## CC1(C)OC(c2ccccc2)=C/C(=C/C=C2C(=O)NC(=S)NC2=O)O1
[1]
  GFP response vs DMSO: 145%
[2]
  GFP response, % of DMSO: 92.3%

## C[C@]12CCC(=O)C=C1CC[C@@H]1[C@@H]2C(=O)C[C@]2(C)C(=O)CC[C@@H]12
[3]
  response: -22.9%

## CCCC(C)(COC(N)=O)COC(=O)NC(C)C (stereo not drawn)
[3]
  response: -23.9%

## CCCC(=O)OCC[N+](C)(C)C
[3]
  response: 9.88%

## O=[N+]([O-])c1ccc(N2CCNCC2)cc1Sc1ccccn1
[1]
  GFP response vs DMSO: 97.8%
[2]
  GFP response, % of DMSO: 97.2%

## O=C1NC(=S)N(c2ccccc2)C(=O)/C1=C/c1ccco1
[1]
  GFP response vs DMSO: 122%
[2]
  GFP response, % of DMSO: 103%

## CCC(COC(=O)c1cc(OC)c(OC)c(OC)c1)(c1ccccc1)N(C)C (stereo not drawn)
[3]
  response: -24.8%

## Cc1nc2ccccc2c(=O)n1-c1ccc(C(=O)O)cc1
[3]
  response: 0.79%

## CC12CN3CC(c4ccccc4)(CN(C1)C31CCCCC1)C2=O
[3]
  response: 15.3%

## Clc1ccc(COC(Cn2ccnc2)c2ccc(Cl)cc2Cl)c(Cl)c1 (stereo not drawn)
[3]
  response: -12.4%

## NCCc1ccc(O)cc1
[3]
  response: -14.8%

## CC(=O)Nc1cc([As](=O)(O)O)ccc1O
[3]
  response: -23.7%

## C[C@]12CCC(=O)C(O)=C1CC[C@@H]1[C@@H]2CC[C@]2(C)C(=O)CC[C@@H]12
[1]
  GFP response vs DMSO: 102%
[2]
  GFP response, % of DMSO: 101%
[3]
  response: 4.26%

## CN1C(=O)C(=Cc2ccc(SC3CCCCC3)o2)C(=O)N(C)C1=O
[1]
  GFP response vs DMSO: 98.8%
[2]
  GFP response, % of DMSO: 101%
